Measurements taken from PubChem BioAssay (NCI).
Compounds without any hit were thinned out: in the full panel of roughly 79,000, 15% have a hit. A number with no mark means an inactive call. Activity calls are given as the source filed them. Rule as the data show it: active = growth inhibition above about 70%; inactive = the rest.

How the values were obtained:
[1] = NCI Yeast Anticancer Drug Screen. Data for the rad50 strain (AID 155);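 also: 0% = growth of vehicle-only cultures of the same strain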; details: S. cerevisiae rad50 strain growth inhibition, active compounds read high
Summary of the method: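 Readout: growth inhibition relative to vehicle-treated cultures. Compound exposure was carried out in a genetically defined yeast strain deficient in DNA damage repair.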

[2] = NCI Yeast Anticancer Drug Screen. Data for the mec2-1 strain (AID 157); details: S. cerevisiae mec2-1 strain, active compounds read high
Summary of the method: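 Growth inhibition is read against vehicle-treated controls after compound exposure of the mec2-1 yeast strain, which is defective in DNA damage repair or cell cycle control.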

[3] = NCI Yeast Anticancer Drug Screen. Data for the sgs1 mgt1 strain (AID 161);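 also: 0% = growth of cultures given vehicle only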; details: S. cerevisiae sgs1 mgt1 strain, active compounds read high
Summary of the method: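 Growth of a repair-deficient yeast mutant was monitored after compound treatment and expressed as inhibition relative to vehicle-treated cultures.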

[4] = NCI Yeast Anticancer Drug Screen. Data for the cln2 rad14 strain (AID 165);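 also: 0% = growth equal to vehicle treated cultures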; details: S. cerevisiae cln2 rad14 strain, active compounds read high
Summary of the method: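 Growth inhibition, relative to vehicle-treated controls, is the read-out. The test organism is a yeast strain with defined genetic alterations, cln2 rad14.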

[5] = NCI Yeast Anticancer Drug Screen. Data for the bub3 strain (AID 167); details: S. cerevisiae bub3 mutant strain, active compounds read high
Summary of the method: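 Readout: yeast growth inhibition, expressed relative to vehicle-only wells. The test organism is a mutant strain from a panel with lesions in DNA repair or checkpoint genes.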

[6] = NCI Yeast Anticancer Drug Screen. Data for the mlh1 rad18 strain (AID 175); details: S. cerevisiae mlh1 rad18 strain growth inhibition, active compounds read high
Summary of the method: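 Cells of a genetically altered yeast strain, deficient in DNA damage repair, were treated with compound. Their growth was then compared with that of vehicle-treated cultures to give inhibition.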

[7] = at 5.0 µM (retest, dose inferred, filed as 0.5)
[8] = at 50.0 µM (retest, dose inferred, filed as 5.0)

Structure (SMILES) | growth inhibition [1, 7] | growth inhibition [1, 8] | growth inhibition ([1]; at 50.0 µM) | growth inhibition [2, 7] | growth inhibition [2, 8] | growth inhibition ([2]; at 50.0 µM) | growth inhibition [3, 7] | growth inhibition [3, 8] | growth inhibition ([3]; at 50.0 µM) | growth inhibition [4, 7] | growth inhibition [4, 8] | growth inhibition ([4]; at 50.0 µM) | growth inhibition [5, 7] | growth inhibition [5, 8] | growth inhibition ([5]; at 50.0 µM) | growth inhibition [6, 7] | growth inhibition [6, 8] | growth inhibition ([6]; at 50.0 µM)
CCN1CCCC(Nc2cc(C)nc(/N=C(/N)Nc3ccc(Cl)c(Cl)c3)n2)C1 (configuration not stated) | 48% | 96% (active) | 90% (active) | 32% | 98% (active) | 92% (active) | 48% | 97% (active) | 86.7% (active) | 55% | 86% (active) | 82.7% (active) | 29% | 96% (active) | 83.6% (active) | 57% | 97% (active) | 83.2% (active)
OC(c1cc(C23CC4CC(CC(C4)C2)C3)nc2c(Cl)cc(Cl)cc12)C1CCCCN1 (configuration not stated) | 99% (active) | 98% (active) | 98.7% (active) | 99% (active) | 99% (active) | 98.8% (active) | 99% (active) | 99% (active) | 68.9% | 99% (active) | 98% (active) | 99.1% (active) | 99% (active) | 98% (active) | 98.5% (active) | 99% (active) | 98% (active) | 98.8% (active)
S=C=Nc1ccc(N2CCOCC2)cc1 | 96% (active) | 99% (active) | 99.3% (active) | 31% | 100% (active) | 99.7% (active) | 41% | 99% (active) | 99.7% (active) | 10% | 99% (active) | 96.3% (active) | 26% | 98% (active) | 99.2% (active) | 33% | 99% (active) | 99.2% (active)
Oc1ccc(Nc2ccc3ccccc3c2)cc1 | 9% | 97% (active) | 97.5% (active) | -5% | 98% (active) | 98.5% (active) | 3% | 98% (active) | 88.9% (active) | -5% | 98% (active) | 97.5% (active) | -5% | 96% (active) | 98% (active) | -1% | 98% (active) | 97.6% (active)
O=[N+]([O-])c1ccc(N2CCN(Cc3ccccc3)CC2)c2c1no[n+]2[O-] | 50% | 97% (active) | 90.1% (active) | 18% | 98% (active) | 93.1% (active) | 34% | 92% (active) | 89.5% (active) | 4% | 22% | 72.5% (active) | 11% | 78% (active) | 90% (active) | 39% | 97% (active) | 88.3% (active)
Cc1ccc(NC(=S)C#N)cc1Cl | 46% | 44% | 56.7% | 34% | 44% | 43.4% | 41% | 60% | 77.3% (active) | 37% | 40% | 46.1% | 46% | 45% | 69.9% | 45% | 53% | 4.7%
O=[N+]([O-])CC(O)c1ccccc1 (configuration not stated) | 4% | 26% | 98.4% (active) | -1% | -3% | 52.2% | -2% | 1% | 50.2% | -2% | -1% | 98.6% (active) | -2% | 1% | 50.9% | -2% | 4% | 51.9%
COc1ccc(OC)c(Cc2cnc3nc(N)nc(N)c3c2C)c1 | 21% | 35% | 67.5% | 18% | 74% (active) | 19.7% | 12% | 36% | 41.5% | 9% | 19% | 6.45% | 13% | 19% | 29.1% | 18% | 23% | -1.5%
O=C(CBr)c1ccc(OC(=O)c2ccccc2)cc1 | 97% (active) | 99% (active) | 45.3% | 100% (active) | 99% (active) | 13.1% | 100% (active) | 100% (active) | 18.4% | 44% | 99% (active) | -12.7% | 100% (active) | 100% (active) | 45.8% | 62% | 98% (active) | 74.5% (active)
CN(C)c1ccc(C(=C2C=CC(=[N+](C)C)C=C2)c2ccc(N(C)C)cc2)cc1 | 99% (active) | 90% (active) | 94.9% (active) | 99% (active) | 95% (active) | 95% (active) | 99% (active) | 95% (active) | 94.8% (active) | 99% (active) | 93% (active) | 87.2% (active) | 99% (active) | 91% (active) | 94.8% (active) | 99% (active) | 90% (active) | 91.2% (active)
O=C(/C=C/c1ccccc1)CCC1C(=O)c2ccccc2C1=O | 24% | 40% | 3.25% | 10% | 33% | -9% | 14% | 42% | 1.05% | 10% | 20% | 17.8% | 12% | 51% | -12.6% | 22% | 50% | 4.6%
COc1cc(NCc2ccc3nc(N)nc(N)c3c2C)cc(OC)c1OC (tested in a mixture with another compound) | 24% | 54% | 12.3% | 18% | 87% (active) | 51.8% | 12% | 31% | 43.2% | 23% | 23% | 2.8% | 17% | 24% | 5.05% | 23% | 36% | -45.4%
Cc1cc(=O)oc2cc(O)cc(O)c12 | 0% | -1% | 16.5% | -4% | -2% | -8.95% | -11% | -4% | -8.8% | 0% | -11% | -18.6% | -3% | 6% | -14.7% | -5% | 1% | 6.8%
CCCCCCCCCCCC[N+]1(CCCCCCCCCCCC)CCCC(C)C1 (configuration not stated) | 99% (active) | 99% (active) | 88.8% (active) | 100% (active) | 94% (active) | 91.3% (active) | 100% (active) | 99% (active) | 91.1% (active) | 99% (active) | 99% (active) | 88.1% (active) | 99% (active) | 99% (active) | 90% (active) | 99% (active) | 99% (active) | 88.7% (active)
CCCCCCCCCCCCCCCCCC[S+](C)CC (configuration not stated) | 97% (active) | 94% (active) | 90.2% (active) | 99% (active) | 98% (active) | 92.9% (active) | 99% (active) | 99% (active) | 92.9% (active) | 98% (active) | 98% (active) | 91.6% (active) | 99% (active) | 98% (active) | 91.5% (active) | 98% (active) | 97% (active) | 90.3% (active)
CCN(CC)c1ccc(/C=C\C(=O)c2ccc(NC(C)=O)cc2)cc1 | -22% | -8% | 22.8% | -14% | -21% | 55.4% | -13% | -2% | 52% | -11% | -10% | 28.6% | -12% | -4% | 76.8% (active) | -21% | -9% | 52%
On1c(-c2ccccc2)nc2ccccc2c1=S | 32% | 39% | 86.5% (active) | 41% | 43% | 86.7% (active) | 47% | 95% (active) | 37% | 28% | 95% (active) | 25.4% | 50% | 94% (active) | 90.2% (active) | 39% | 43% | 84.5% (active)
CCCCCCCCCCCCCCCCSC(=NCC)NCC | 99% (active) | 99% (active) | 99.3% (active) | 67% | 99% (active) | 99.7% (active) | 98% (active) | 100% (active) | 99.6% (active) | 23% | 99% (active) | 98.3% (active) | 81% (active) | 99% (active) | 99.5% (active) | 98% (active) | 99% (active) | 99.3% (active)
C[n+]1ccccc1C[n+]1ccccc1 | 4% | 28% | 67.4% | 5% | 17% | 36.1% | 1% | 35% | 66.8% | 6% | 14% | -10.1% | 2% | 20% | 26.2% | 15% | 17% | 53.9%
